Columns and labels:
[1] = molecular target: Protein kinase C gamma type (Homo sapiens) (UniProt P05129); details: at 1 µM;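 also: each value is an averaged percent inhibition of the enzyme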
[2] = molecular target: T1, Protein kinase C iota type (Homo sapiens) (UniProt P41743); details: at 0.1 µM
T1 sequence (whole entry): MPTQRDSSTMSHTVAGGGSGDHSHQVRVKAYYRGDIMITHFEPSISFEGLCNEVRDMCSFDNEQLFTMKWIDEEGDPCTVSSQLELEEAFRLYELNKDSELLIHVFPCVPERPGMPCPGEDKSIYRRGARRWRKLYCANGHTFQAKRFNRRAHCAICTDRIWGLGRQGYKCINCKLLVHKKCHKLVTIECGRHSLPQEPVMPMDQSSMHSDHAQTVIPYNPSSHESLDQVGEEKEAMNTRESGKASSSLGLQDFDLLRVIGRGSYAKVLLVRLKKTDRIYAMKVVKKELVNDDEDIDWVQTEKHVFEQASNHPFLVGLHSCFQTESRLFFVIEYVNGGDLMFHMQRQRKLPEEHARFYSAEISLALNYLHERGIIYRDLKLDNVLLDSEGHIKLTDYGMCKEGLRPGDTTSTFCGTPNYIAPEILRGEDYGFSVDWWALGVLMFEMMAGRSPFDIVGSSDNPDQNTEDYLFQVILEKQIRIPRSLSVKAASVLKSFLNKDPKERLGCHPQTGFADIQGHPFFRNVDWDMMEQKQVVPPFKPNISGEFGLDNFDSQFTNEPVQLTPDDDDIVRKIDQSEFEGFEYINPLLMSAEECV

[3] = molecular target: T1, Protein kinase C iota type (Homo sapiens); details: at 1 µM
[4] = molecular target: Protein kinase C theta type (Homo sapiens) (UniProt Q04759); details: at 0.1 µM
Chain of Protein kinase C theta type (Homo sapiens) (Q04759 whole entry, looked up): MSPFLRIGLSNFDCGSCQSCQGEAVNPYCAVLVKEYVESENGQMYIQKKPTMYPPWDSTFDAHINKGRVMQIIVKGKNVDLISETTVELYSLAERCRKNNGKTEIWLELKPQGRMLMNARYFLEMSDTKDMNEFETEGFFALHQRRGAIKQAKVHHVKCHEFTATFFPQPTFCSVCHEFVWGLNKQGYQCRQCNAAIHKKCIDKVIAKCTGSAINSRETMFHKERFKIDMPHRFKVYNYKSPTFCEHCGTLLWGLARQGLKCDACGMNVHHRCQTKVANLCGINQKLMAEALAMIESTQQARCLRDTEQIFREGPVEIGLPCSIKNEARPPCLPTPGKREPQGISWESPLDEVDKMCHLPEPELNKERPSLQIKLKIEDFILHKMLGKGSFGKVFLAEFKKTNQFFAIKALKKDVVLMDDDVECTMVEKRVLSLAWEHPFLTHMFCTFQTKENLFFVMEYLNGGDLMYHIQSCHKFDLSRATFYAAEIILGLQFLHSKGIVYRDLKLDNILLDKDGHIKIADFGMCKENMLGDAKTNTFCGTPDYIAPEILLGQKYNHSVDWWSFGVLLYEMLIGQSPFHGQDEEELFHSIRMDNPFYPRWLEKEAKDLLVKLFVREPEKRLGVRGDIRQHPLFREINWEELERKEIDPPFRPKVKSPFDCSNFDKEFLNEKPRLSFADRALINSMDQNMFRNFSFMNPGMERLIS

[5] = molecular target: Protein kinase C theta type (Homo sapiens) (UniProt Q04759); details: at 1 µM
[6] = molecular target: Protein kinase C beta type (Homo sapiens) (UniProt P05771); details: at 0.1 µM
Chain of Protein kinase C beta type (Homo sapiens) (P05771 2-671 limits assumed): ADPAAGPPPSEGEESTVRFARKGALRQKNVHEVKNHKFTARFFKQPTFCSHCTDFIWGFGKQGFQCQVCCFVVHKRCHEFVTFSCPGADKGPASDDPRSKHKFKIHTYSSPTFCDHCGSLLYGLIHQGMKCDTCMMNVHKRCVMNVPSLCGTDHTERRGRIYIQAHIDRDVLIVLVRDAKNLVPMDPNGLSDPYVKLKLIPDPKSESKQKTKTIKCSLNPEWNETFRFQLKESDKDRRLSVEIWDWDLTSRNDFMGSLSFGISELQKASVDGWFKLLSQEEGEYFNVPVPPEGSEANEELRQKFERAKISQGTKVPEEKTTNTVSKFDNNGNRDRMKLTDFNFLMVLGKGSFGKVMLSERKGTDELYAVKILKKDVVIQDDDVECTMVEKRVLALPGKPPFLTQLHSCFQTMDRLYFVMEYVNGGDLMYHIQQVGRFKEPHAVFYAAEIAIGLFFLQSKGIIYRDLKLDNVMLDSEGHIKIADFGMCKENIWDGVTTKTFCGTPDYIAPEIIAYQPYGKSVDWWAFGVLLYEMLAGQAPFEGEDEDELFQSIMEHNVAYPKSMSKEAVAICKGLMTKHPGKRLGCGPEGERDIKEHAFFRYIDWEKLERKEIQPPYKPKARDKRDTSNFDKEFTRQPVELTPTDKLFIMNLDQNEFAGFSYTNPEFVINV

[7] = molecular target: Protein kinase C beta type (Homo sapiens) (UniProt P05771); details: at 1 µM
[8] = molecular target: T2, Serine/threonine-protein kinase D1 (Homo sapiens) (UniProt Q15139); details: at 0.1 µM
T2 sequence (whole entry): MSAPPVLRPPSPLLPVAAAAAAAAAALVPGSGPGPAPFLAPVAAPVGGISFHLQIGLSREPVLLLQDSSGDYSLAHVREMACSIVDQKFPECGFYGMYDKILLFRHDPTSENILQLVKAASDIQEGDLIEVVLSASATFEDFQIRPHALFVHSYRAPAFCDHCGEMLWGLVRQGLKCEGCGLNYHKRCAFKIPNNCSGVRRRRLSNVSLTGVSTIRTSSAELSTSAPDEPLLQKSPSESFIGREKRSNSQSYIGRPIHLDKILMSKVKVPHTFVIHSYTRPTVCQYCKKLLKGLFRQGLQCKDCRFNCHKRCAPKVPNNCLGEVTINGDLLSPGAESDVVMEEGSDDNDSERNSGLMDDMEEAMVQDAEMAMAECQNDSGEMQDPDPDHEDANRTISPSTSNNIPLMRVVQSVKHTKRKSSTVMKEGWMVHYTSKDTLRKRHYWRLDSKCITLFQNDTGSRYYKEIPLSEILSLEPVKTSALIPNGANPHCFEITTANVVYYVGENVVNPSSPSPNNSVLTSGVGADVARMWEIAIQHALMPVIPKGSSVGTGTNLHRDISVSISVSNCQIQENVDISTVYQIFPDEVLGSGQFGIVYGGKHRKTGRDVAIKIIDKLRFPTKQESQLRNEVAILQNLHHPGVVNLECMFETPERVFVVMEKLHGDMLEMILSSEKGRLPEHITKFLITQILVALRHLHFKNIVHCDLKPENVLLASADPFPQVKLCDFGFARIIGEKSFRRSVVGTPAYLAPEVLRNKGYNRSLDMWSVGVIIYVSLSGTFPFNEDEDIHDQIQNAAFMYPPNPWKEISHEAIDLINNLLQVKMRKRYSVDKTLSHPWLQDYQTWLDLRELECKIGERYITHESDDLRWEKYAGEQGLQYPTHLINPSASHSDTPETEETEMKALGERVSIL

[9] = molecular target: T2, Serine/threonine-protein kinase D1 (Homo sapiens); details: at 1 µM
[10] = molecular target: T3, Serine/threonine-protein kinase D2 (Homo sapiens) (UniProt Q9BZL6); details: at 0.1 µM
T3 sequence (whole entry): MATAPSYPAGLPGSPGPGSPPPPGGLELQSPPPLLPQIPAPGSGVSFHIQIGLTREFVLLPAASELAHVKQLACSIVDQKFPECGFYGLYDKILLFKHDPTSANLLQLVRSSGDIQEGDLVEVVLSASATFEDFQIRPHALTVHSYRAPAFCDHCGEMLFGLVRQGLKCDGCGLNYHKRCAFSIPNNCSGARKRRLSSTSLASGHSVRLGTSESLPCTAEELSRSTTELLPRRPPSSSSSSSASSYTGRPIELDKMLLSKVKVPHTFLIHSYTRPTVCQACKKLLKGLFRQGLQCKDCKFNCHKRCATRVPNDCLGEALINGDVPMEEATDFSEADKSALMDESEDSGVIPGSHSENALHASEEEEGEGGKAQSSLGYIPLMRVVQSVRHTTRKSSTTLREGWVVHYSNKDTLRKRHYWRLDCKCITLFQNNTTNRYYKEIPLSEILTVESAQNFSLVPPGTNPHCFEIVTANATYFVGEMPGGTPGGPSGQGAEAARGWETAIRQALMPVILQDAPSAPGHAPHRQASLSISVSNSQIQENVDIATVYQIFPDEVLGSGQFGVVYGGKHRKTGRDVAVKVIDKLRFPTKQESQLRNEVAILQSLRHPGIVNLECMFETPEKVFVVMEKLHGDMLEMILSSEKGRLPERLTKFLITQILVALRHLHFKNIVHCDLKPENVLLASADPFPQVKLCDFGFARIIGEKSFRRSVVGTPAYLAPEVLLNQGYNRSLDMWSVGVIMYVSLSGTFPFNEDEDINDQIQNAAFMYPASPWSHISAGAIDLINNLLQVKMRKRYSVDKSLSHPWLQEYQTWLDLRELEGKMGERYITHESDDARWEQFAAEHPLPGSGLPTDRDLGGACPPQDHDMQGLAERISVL

[11] = molecular target: T3, Serine/threonine-protein kinase D2 (Homo sapiens); details: at 1 µM
[12] = molecular target: T4, Serine/threonine-protein kinase D3 (Homo sapiens) (UniProt O94806); details: at 0.1 µM
T4 sequence (whole entry): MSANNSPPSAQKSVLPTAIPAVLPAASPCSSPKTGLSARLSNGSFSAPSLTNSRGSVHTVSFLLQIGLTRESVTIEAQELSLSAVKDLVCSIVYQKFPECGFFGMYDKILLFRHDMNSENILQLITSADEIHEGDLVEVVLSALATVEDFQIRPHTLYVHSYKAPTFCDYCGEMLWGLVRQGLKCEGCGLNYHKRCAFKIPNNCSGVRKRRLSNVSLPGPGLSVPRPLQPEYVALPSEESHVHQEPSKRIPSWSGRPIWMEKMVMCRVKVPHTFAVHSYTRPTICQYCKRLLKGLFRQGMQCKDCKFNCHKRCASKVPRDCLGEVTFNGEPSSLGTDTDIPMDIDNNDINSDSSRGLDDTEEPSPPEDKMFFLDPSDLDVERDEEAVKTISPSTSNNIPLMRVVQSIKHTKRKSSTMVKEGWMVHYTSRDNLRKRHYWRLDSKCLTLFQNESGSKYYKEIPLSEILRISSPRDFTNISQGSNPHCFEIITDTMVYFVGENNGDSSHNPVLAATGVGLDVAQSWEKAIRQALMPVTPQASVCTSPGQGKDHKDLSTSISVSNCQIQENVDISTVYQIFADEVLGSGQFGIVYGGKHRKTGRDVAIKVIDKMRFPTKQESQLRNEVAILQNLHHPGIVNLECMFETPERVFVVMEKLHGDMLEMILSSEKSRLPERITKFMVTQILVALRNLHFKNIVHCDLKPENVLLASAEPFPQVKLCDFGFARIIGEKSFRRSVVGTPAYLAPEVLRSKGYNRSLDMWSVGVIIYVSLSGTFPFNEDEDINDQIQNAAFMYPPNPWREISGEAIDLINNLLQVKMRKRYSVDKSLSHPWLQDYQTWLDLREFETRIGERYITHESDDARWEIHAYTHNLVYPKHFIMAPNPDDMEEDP

[13] = molecular target: T4, Serine/threonine-protein kinase D3 (Homo sapiens); details: at 1 µM
[14] = molecular target: T5, cGMP-dependent protein kinase 1 (Homo sapiens) (UniProt Q13976); details: at 0.1 µM
T5 sequence (whole entry): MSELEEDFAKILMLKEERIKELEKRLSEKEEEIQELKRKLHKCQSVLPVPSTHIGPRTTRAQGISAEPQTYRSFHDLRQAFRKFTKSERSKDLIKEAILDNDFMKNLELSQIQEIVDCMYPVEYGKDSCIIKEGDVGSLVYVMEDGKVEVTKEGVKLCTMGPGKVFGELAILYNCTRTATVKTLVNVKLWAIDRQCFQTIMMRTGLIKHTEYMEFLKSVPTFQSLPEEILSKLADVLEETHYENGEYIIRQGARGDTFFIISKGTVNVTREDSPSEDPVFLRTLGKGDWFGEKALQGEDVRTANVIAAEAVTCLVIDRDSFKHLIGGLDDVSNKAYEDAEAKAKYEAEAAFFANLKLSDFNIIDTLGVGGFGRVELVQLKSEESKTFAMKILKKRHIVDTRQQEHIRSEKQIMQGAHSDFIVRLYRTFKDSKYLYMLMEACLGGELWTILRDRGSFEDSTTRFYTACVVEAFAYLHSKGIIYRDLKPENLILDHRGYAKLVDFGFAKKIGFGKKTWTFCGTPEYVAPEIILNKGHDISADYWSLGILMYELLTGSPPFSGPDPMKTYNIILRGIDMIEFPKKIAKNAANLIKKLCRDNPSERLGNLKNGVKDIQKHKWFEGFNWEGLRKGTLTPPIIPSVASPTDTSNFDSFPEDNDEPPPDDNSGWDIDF

[15] = molecular target: T5, cGMP-dependent protein kinase 1 (Homo sapiens); details: at 1 µM
[16] = molecular target: T6, cGMP-dependent protein kinase 2 (Homo sapiens) (UniProt Q13237); details: at 0.1 µM
T6 sequence (whole entry): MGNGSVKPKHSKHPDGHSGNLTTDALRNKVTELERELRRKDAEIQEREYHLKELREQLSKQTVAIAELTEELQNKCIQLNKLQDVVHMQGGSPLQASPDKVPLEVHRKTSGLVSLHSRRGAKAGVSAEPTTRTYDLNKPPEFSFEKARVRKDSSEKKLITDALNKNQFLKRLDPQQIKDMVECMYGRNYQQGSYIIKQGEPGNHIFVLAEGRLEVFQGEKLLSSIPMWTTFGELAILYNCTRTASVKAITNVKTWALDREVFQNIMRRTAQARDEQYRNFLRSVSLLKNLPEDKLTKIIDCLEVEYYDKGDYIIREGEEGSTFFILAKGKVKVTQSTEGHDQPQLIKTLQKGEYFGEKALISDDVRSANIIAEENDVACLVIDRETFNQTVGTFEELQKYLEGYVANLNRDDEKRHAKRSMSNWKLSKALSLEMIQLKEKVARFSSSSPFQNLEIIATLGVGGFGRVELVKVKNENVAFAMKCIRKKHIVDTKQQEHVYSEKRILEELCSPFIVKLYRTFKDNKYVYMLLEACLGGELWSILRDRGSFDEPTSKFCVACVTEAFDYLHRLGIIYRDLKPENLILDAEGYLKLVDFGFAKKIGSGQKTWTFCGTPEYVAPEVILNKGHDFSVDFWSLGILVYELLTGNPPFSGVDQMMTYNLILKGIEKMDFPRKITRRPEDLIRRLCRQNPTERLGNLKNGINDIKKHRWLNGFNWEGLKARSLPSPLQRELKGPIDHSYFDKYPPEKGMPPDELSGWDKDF

[17] = molecular target: T6, cGMP-dependent protein kinase 2 (Homo sapiens); details: at 1 µM
[18] = molecular target: T7, cAMP-dependent protein kinase catalytic subunit PRKX (Homo sapiens) (UniProt P51817); details: at 0.1 µM
T7 sequence (whole entry): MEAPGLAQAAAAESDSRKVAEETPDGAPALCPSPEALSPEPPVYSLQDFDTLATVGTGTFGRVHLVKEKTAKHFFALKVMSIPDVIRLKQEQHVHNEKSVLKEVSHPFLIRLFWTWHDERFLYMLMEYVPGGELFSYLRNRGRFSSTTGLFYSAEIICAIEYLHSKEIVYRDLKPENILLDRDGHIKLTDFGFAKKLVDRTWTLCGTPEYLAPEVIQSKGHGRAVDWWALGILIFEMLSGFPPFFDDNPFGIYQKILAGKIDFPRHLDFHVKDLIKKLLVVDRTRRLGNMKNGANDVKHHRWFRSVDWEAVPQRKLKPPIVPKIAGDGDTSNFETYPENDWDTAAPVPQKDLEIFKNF

[19] = molecular target: T7, cAMP-dependent protein kinase catalytic subunit PRKX (Homo sapiens); details: at 1 µM
[20] = molecular target: Rho-associated protein kinase 1 (Homo sapiens) (UniProt Q13464); details: at 0.1 µM;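 also: values are mean percent inhibition of ROCK1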
Chain of Rho-associated protein kinase 1 (Homo sapiens) (Q13464 2-1354 limits assumed): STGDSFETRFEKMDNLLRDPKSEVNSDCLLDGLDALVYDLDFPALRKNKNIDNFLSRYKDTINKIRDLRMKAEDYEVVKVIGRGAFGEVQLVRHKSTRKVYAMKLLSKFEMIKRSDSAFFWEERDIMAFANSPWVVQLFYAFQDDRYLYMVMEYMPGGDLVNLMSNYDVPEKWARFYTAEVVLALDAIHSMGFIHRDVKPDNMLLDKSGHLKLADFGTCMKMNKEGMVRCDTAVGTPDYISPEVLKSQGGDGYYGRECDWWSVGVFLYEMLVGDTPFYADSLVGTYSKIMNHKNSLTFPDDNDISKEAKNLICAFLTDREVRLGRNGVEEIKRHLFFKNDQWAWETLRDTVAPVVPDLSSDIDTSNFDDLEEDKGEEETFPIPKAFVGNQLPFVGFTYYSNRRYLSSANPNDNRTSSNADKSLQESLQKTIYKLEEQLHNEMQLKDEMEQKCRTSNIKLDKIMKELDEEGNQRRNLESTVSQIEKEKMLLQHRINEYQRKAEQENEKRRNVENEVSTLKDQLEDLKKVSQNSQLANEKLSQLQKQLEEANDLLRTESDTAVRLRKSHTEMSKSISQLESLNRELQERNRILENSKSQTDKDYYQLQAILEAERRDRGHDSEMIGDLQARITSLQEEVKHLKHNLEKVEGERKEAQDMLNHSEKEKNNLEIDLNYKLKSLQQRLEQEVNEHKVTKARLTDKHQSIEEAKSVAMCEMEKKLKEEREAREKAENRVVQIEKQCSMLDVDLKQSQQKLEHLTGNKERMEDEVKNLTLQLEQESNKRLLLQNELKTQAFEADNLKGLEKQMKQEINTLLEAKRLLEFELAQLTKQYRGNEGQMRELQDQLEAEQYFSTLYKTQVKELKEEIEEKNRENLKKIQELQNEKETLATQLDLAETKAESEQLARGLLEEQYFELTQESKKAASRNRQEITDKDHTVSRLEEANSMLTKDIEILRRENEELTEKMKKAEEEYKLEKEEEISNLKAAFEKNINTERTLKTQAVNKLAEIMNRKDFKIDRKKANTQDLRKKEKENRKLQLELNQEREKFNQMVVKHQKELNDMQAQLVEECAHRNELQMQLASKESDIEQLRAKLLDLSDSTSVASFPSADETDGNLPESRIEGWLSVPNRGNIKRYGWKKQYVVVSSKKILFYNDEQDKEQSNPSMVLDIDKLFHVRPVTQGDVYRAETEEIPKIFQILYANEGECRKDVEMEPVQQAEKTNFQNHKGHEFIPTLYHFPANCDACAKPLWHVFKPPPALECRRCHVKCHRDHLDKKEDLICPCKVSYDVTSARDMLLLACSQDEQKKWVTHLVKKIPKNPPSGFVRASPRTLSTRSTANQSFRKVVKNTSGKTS

Compound | inhibition [1] [%] | inhibition [2] [%] | inhibition [3] [%] | inhibition [4] [%] | inhibition [5] [%] | inhibition [6] [%] | inhibition [7] [%] | inhibition [8] [%] | inhibition [9] [%] | inhibition [10] [%] | inhibition [11] [%] | inhibition [12] [%] | inhibition [13] [%] | inhibition [14] [%] | inhibition [15] [%] | inhibition [16] [%] | inhibition [17] [%] | inhibition [18] [%] | inhibition [19] [%] | inhibition [20] [%]
CCS(=O)(=O)c1ccc(OC)c(Nc2nccc(N(C)c3ccc4c(C)n[nH]c4c3)n2)c1 | 3.15 | 2.77 | 2.66 | 2.68 | 2.9 | 1.61 | 2.71 | 4.99 | 6.33 | 4.18 | 3.25 | 4.79 | 4.86 | 4.43 | 2.44 | 2.68 | 3.13 | 2.11 | 2.47 | 1.77
COC(=O)c1cncc(/C=C/c2c(C)cc(O)cc2C)c1 | 3.93 | 2.79 | 0.49 | 2.55 | 3.44 | -1.36 | 2.82 | 3.37 | 5 | 3.87 | 4 | 4.31 | 3.64 | 3.3 | 2.75 | 1.54 | 2.4 | 1.78 | 3.76 | 0.77
Cc1ccc(O)cc1Nc1ccnc2ccc(S(C)(=O)=O)cc12 | 4.87 | 3.04 | 1.3 | 3.39 | 7.6 | 2.21 | 4.59 | 5.19 | 24.7 | 7.07 | 33.2 | 6.86 | 22.7 | 2.84 | 4.22 | 1.71 | 4.03 | 2.75 | 4.14 | 1.34
